Most compounds without a hit are left out; they make up all but 9.3% or so of the library.
VACV mCherry inh: qHTS for Stage-Specific Inhibitors of Vaccinia Orthopoxvirus: mCherry Reporter Primary qHTS | Vaccinia virus mCherry reporter infection, fluorescence | Potency, µM (doses to about 36.5 µM), hits mostly inhibitors | hit rate 0.63% among 310,000 | AID 720579, 2013; calls by dose curve; tested in A549 cells; further: nearly all actives have a fitted effect of over 35% in size
Vaccinia Venus: qHTS for Stage-Specific Inhibitors of Vaccinia Orthopoxvirus: Venus Reporter Primary qHTS; AID 720580, 2013; Vaccinia virus Venus reporter expression, fluorescence; Potency, µM (doses to about 36.5 µM), hits mostly inhibitors; hit rate 0.46% among 330,000; calls by dose curve; tested in A549 cells; further: nearly all actives have a fitted effect of over 30% in size
Sm TGR inh: qHTS Assay for the Inhibitors of Schistosoma Mansoni Peroxiredoxins; AID 485364, 2010; purified TGR, DTNB reduction, TNB absorbance 405 nm; Schistosoma mansoni thioredoxin glutathione reductase (TGR), Q962Y6; Potency, µM (doses to about 114 µM), actives largely listed as inhibitors; hit rate 3% among 360,000; further: nearly all actives have a fitted effect of over 60% in size
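Kinetic colorimetric format: TGR-catalysed, NADPH-driven DTNB reduction monitored via TNB absorbance. Enzyme dispensed at 20 nM; compound exposure 15 min at room temperature before reaction start.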
HCMV antiviral: qHTS Assay for inhibitors of the human cytomegalovirus (HCMV) | HFF cells, HCMV-luciferase reporter, 72 h; stronger effect = lower value | activity change, negative = inhibition, % at 57.5 µM | hit rate 4.5% among 410,000 | AID 1259415, 2018; in the data active means activity change below about -60%; inconclusive means no clear call, values can overlap the other calls; inactive means above about -39%
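Inhibition of viral replication was scored as loss of reporter luminescence in HFFs infected with HCMV-luciferase (MOI 1 PFU/cell) for 72 h; compounds tested at 2 doses, normalized to buffer and Salinomycin controls.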
HCV inh: qHTS Assay for Inhibitors of Hepatitis C Virus (HCV). Potency, µM (series often up to 41.8 µM), most hits filed as inhibitors. hit rate 3.4% among 340,000. AID 651820, 2012. Huh7.5.1 HCVcc-Cre infection, luciferase reporter, 44 h
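After 44 h co-culture of compound, cells and HCVcc-Cre (~0.5 moi), substrate is added for 15 min at room temperature and luciferase measured over 15 sec. Cells were seeded at 1,000/well and pre-cultured 4 h.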
FMDV inh: High Throughput Screening for Foot and Mouth Disease Virus Antivirals | hit rate 1.2% among 410,000 | FMDV antiviral cell-based qHTS | Potency, µM (top dose mostly 57.9 µM), usual class: inhibitors; calls by dose curve; tested in HEK293T cells; further: read-out not given here; nearly all actives have a fitted effect of over 45% in size
Of the large screens only hits and unclear results are named; the others gave an inactive call; ! = not active in a repeat. Unless noted, the call rests on the fitted dose curve; in most records, active means well fitted curve in the direction sought with a large enough effect; inconclusive means small, poorly fitted or top-dose-only effect, or another doubt; inactive means no such curve, though single readings can be large; an effect the other way counts as inactive or inconclusive.

Cc1cc(C)c(NC(=O)Cn2nnc(C(=O)NCc3cccs3)c2N)c(C)c1	FMDV inh 40µM!
Cc1ccc2nc3cc([N+](=O)[O-])cc([N+](=O)[O-])c3cc2c1	Sm TGR inh 2.5µM, HCV inh inconclusive, FMDV inh inconclusive (no result: VACV mCherry inh, Vaccinia Venus)
O=S(=O)(c1cccs1)N1CCN(c2ccc(O)cc2)CC1	VACV mCherry inh 4µM, HCMV antiviral inconclusive, HCV inh inconclusive
COC(=O)c1ccccc1NC(=S)N1CCN(c2ccccn2)CC1	HCV inh inconclusive (no result: VACV mCherry inh, Vaccinia Venus)
C[C@@H]1CC=C[C@H]2[C@H]1C(=O)N(Cc1ccccc1)[C@H]2c1ccc2ccccc2c1Br	Vaccinia Venus inconclusive, Sm TGR inh inconclusive, HCMV antiviral inconclusive, HCV inh inconclusive, FMDV inh 18µM
COc1ccc(N(C(=O)c2snc(C(N)=O)c2N)C(C(=O)NCc2ccccc2)c2ccc(F)cc2)c(OC)c1 (centres undefined)	HCMV antiviral -80, HCV inh inconclusive
Cc1cc(N2CCOCC2)nc(SCC(=O)c2ccc(Cl)cc2)n1	Vaccinia Venus inconclusive, FMDV inh inconclusive (no result: VACV mCherry inh)
O=S(=O)(Nc1ccc(O)c(Sc2nc3ccccc3s2)c1)c1cccc2ccccc12	HCV inh inconclusive
NC(=O)CC(NC(=O)c1ccccc1)c1ccc(NCc2ccccc2)c([N+](=O)[O-])c1 (centres undefined)	HCV inh 10µM
COc1ccccc1NC(=O)C(C)N(C)CC(=O)Nc1cccc2ccccc12 (centres undefined)	FMDV inh inconclusive (no result: Sm TGR inh)
Cc1coc2c1c(C)cc1oc(=O)c(CC(=O)NCCc3ccc(Cl)cc3)c(C)c12	none (no result: HCV inh)
COc1ccc(Cl)cc1NC(=S)Nc1cccc(C)c1	HCMV antiviral inconclusive
COCc1nnc(SCC(=O)NCc2ccccc2)n1-c1ccccc1	none (no result: FMDV inh)
COc1ccccc1N(C(=O)c1snc(C(N)=O)c1N)C(C(=O)NCc1ccccc1)c1ccc(O)cc1 (centres undefined)	none
C/C(=N\Nc1ccccn1)c1ccc(S(=O)(=O)NCc2ccco2)cc1	none
O=C(NC(=S)Nc1ccc(N2CCOCC2)cc1)c1cncc(Br)c1	Sm TGR inh 13µM
COc1ccc(-c2ccc(C(C)=O)cc2)cc1[C@H]1[C@H]2C=CC[C@@H](C)[C@@H]2C(=O)N1Cc1ccccc1	VACV mCherry inh inconclusive, Vaccinia Venus inconclusive, Sm TGR inh inconclusive, HCMV antiviral -90, HCV inh inconclusive
CCOc1cccc(/C=N/N2CCN(c3ccc(Cl)cc3)CC2)c1O	HCMV antiviral -94, HCV inh inconclusive, FMDV inh inconclusive (no result: VACV mCherry inh, Vaccinia Venus)
COc1ccccc1NS(=O)(=O)c1ccc2ccccc2c1	none (no result: VACV mCherry inh, Vaccinia Venus)
CCOc1ccccc1OCCCC(=O)Nc1sccc1C(N)=O	HCMV antiviral -61.1, HCV inh inconclusive
Cn1c(Sc2nc3ccccc3n2C)nc2ccccc21	HCMV antiviral -95 (no result: VACV mCherry inh, Vaccinia Venus)
CC(C)COc1ccc(C(=O)NC(=S)Nc2ccc(CN3CCOCC3)cc2)cc1	none
COc1ccccc1CN(Cc1cc2cc3c(cc2[nH]c1=O)OCCO3)Cc1nnnn1Cc1ccco1	Sm TGR inh inconclusive (no result: VACV mCherry inh, Vaccinia Venus)
COc1ccc(/C=N/NC(=O)c2[nH]c3ccc(Cl)cc3c2-c2ccccc2)c(C(=O)O)c1OC	HCMV antiviral -99.4
CN1CCN(S(=O)(=O)c2ccc([N+](=O)[O-])cc2)CC1	none (no result: VACV mCherry inh, Vaccinia Venus)
CCOC(=O)C1=C(C)NC(SC)=NC1c1ccc(OC)cc1 (centres undefined)	Sm TGR inh inconclusive
c1ccc(-c2csc3ncnc(NCCCN4CCOCC4)c23)cc1	Vaccinia Venus inconclusive, HCMV antiviral inconclusive, HCV inh inconclusive, FMDV inh inconclusive (no result: VACV mCherry inh)
Cc1cc(C)cc(C(=O)NCCc2csc(-c3ccc(C(F)(F)F)cc3)n2)c1	none (no result: HCV inh)
CCSC1=C(C#N)C(c2cccs2)C(C(=O)OC)=C(C)N1 (centres undefined)	none
CCN1CCN(c2cc(C)c3cc(NC(=O)/C=C/c4cccc(OC)c4OC)ccc3n2)CC1	VACV mCherry inh inconclusive, Vaccinia Venus inconclusive, HCMV antiviral -100 (no result: HCV inh)
COc1ccc(NS(=O)(=O)c2cc(NC(=O)C(CC(C)C)NC(N)=O)ccc2N2CCOCC2)cc1 (centres undefined)	HCMV antiviral -68 (no result: VACV mCherry inh, Vaccinia Venus, Sm TGR inh)
O=C(/C=C/c1ccco1)NCC1CCCO1 (centres undefined)	Sm TGR inh 5.01µM
CCOC(=O)C1=C(C)N(c2ccccc2)C(=O)NC1c1cccc([N+](=O)[O-])c1 (centres undefined)	none
CCOc1ccc(Cl)cc1CSc1n[nH]c(C)n1	HCMV antiviral -72, HCV inh inconclusive (no result: Sm TGR inh)
COc1ccc2c(O)c(-c3c(C)cc(C)cc3C)c(=O)[nH]c2c1	HCMV antiviral -63 (no result: Sm TGR inh)
Cc1cc(C)cc(NC(=O)Cn2nnc(C(=O)NCc3ccco3)c2N)c1	none
CC(=O)c1cccc(-n2c(CCC(=O)O)ccc2-c2ccccc2)c1	Sm TGR inh 17.8µM
O=C(Nc1c(O)c2ccccc2oc1=O)c1ccccc1Cl	none (no result: HCV inh)
CC(C)[C@H](NC(=O)N1c2ccccc2NC(=O)[C@@H]1C(C)C)C(=O)N[C@@H](C(=O)O)c1ccccc1	HCV inh 0.35µM
COc1ccccc1C(=O)Nc1nc2ccccc2s1	HCMV antiviral -99, HCV inh inconclusive, FMDV inh 1.8µM (no result: VACV mCherry inh, Vaccinia Venus)
Cc1cc2oc(=O)c(CC(=O)NCCCO)c(C)c2c2occ(C(C)(C)C)c12	HCMV antiviral inconclusive (no result: VACV mCherry inh, Vaccinia Venus)
O=Cc1c(Cl)nc2ccccn2c1=O	Sm TGR inh inconclusive, HCV inh 10µM
Cc1ccc(/C=N/NC(=O)c2c(-c3ccccc3)noc2C)o1	HCMV antiviral inconclusive
CC(C)CCn1c(SCC(=O)c2ccccc2)nc2c1c(=O)[nH]c(=O)n2C	none
COC(=O)c1cc(CSc2nc3ccccc3c(=O)n2C)oc1C	HCMV antiviral -74, HCV inh inconclusive, FMDV inh inconclusive
CCOC(=O)C1C(=O)NC(c2ccccc2)=NC1c1ccc(O)c(OC)c1 (centres undefined)	none
COc1cc2c(cc1[N+](=O)[O-])-c1ccc([N+](=O)[O-])cc1C2	HCMV antiviral -68 (no result: VACV mCherry inh, Vaccinia Venus, Sm TGR inh, HCV inh, FMDV inh)
O=C1C(Cl)=C(NCC2CCCO2)C(=O)N1CCc1ccccc1 (centres undefined)	Sm TGR inh inconclusive, HCV inh inconclusive (no result: VACV mCherry inh, Vaccinia Venus)
COc1cccc(COC(=O)CCNC(=O)c2ccc(Br)cc2)c1OC	none
CN(CCc1ccccc1)C(=O)c1ccc(NC(=O)Cc2ccc(NC(=O)C3CCN(C(=O)C4CCCC4)CC3)cc2)cc1	VACV mCherry inh inconclusive, Vaccinia Venus inconclusive, HCMV antiviral -71, FMDV inh inconclusive (no result: Sm TGR inh)
O=C(ON=C1CCN(S(=O)(=O)c2ccccc2)CC1)c1ccccc1	none (no result: VACV mCherry inh, Vaccinia Venus)
